According to the supplement of paper PMC6555819:

Experiments:
Assay in all cases: PBM binding z-score (relative to random genomic background probes); higher = stronger binding; sequences stand for … in GC…GCGATTGACAGCGTAGAATGAAGG
[1] = test system: RARb homodimer (NR concentration 270 nM)
Summary of the method: (§1)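 Binding buffer was PBS pH 7.4 with 2% milk, 0.02% Triton X-100, 1 mM DTT, 0.2 mg/mL BSA and 0.4 mg/ml salmon testes DNA. In it, ligand-free nuclear receptor dimers were incubated 1 h on custom Agilent 4×180K protein-binding microarrays carrying double-stranded probes. Antibodies against each partner (one per run) detected binding, and z-scores were calculated against random background probes after regression normalization of scanned fluorescence.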

[2] = test system: RARg:RXRa (NR concentration 270 nM, RXRa partner concentration 90 nM)
Summary of the method: as §1

[3] = test system: RARg homodimer (NR concentration 270 nM)
Summary of the method: as §1

[4] = test system: RXRa DBDmut IVT, anti-RXR (DBD mutation: RXRa K156A/R161A, NR concentration 90 nM)
Summary of the method: as §1

[5] = test system: RXRa homodimer (NR concentration 180 nM)
Summary of the method: as §1

[6] = test system: THRa:RXRa (NR concentration 90 nM, RXRa partner concentration 90 nM)
Summary of the method: as §1

[7] = test system: THRa homodimer (NR concentration 90 nM)
Summary of the method: as §1

[8] = test system: VDR homodimer (NR concentration 270 nM)
Summary of the method: as §1

Sequence: TGTCAAAGTTCAAAGGTAACGGAAGTATCCACAC
- PBM binding z-score [1]: 3.76
- PBM binding z-score [2]: 6.56
- PBM binding z-score [3]: 5.94
- PBM binding z-score [4]: 4.29
- PBM binding z-score [5]: 7.52
- PBM binding z-score [6]: 2.99
- PBM binding z-score [7]: 0.158
- PBM binding z-score [8]: 4.06

Sequence: CCTACTGGGCCAAGAAAGGTCATTGATTCAGTGA
- PBM binding z-score [1]: 4.44
- PBM binding z-score [2]: 3.99
- PBM binding z-score [3]: 3.46
- PBM binding z-score [4]: 0.261
- PBM binding z-score [5]: 4.4
- PBM binding z-score [6]: 3.43
- PBM binding z-score [7]: 0.419
- PBM binding z-score [8]: 2.23

Sequence: TTACCAAGGTGAGCTGTGGTCGTTGATCCAACTC
- PBM binding z-score [1]: 0.173
- PBM binding z-score [2]: 0.108
- PBM binding z-score [3]: -0.154
- PBM binding z-score [4]: -0.592
- PBM binding z-score [5]: 0.152
- PBM binding z-score [6]: 1.78
- PBM binding z-score [7]: -0.136
- PBM binding z-score [8]: -0.783

Sequence: TGAATGAGGTTATAAGATCAGGGGACGTTGCAAA
- PBM binding z-score [1]: 0.854
- PBM binding z-score [2]: 1.51
- PBM binding z-score [3]: 0.975
- PBM binding z-score [4]: 1.3
- PBM binding z-score [5]: 2.02
- PBM binding z-score [6]: 2.1
- PBM binding z-score [7]: 0.619
- PBM binding z-score [8]: 1.21

Sequence: CAAATTAGGTCAAAGGTCAAAGTCGAGCCAACCA
- PBM binding z-score [1]: 5.41
- PBM binding z-score [2]: 9.09
- PBM binding z-score [3]: 7.57
- PBM binding z-score [4]: 3.17
- PBM binding z-score [5]: 10.4
- PBM binding z-score [6]: 4.76
- PBM binding z-score [7]: 2.4
- PBM binding z-score [8]: 3.43

Sequence: AGAATGAGGTTATCAAAGATCAGGGAAACGCTTG
- PBM binding z-score [1]: 0.294
- PBM binding z-score [2]: 1.47
- PBM binding z-score [3]: 1.24
- PBM binding z-score [4]: 1.49
- PBM binding z-score [5]: 2.28
- PBM binding z-score [6]: 2.58
- PBM binding z-score [7]: 0.571
- PBM binding z-score [8]: 0.495

Sequence: CCGAGTAGGTTATGGAGCATTCAGGCAACGGTGA
- PBM binding z-score [1]: 0.461
- PBM binding z-score [2]: 0.362
- PBM binding z-score [3]: 0.489
- PBM binding z-score [4]: 0.355
- PBM binding z-score [5]: 0.308
- PBM binding z-score [6]: 0.145
- PBM binding z-score [7]: 0.277
- PBM binding z-score [8]: 0.244

Sequence: ACAGAAAGGTGAGTGAAGGTAACTCAGCTGGACG
- PBM binding z-score [1]: 1.15
- PBM binding z-score [2]: 1.58
- PBM binding z-score [3]: 1.59
- PBM binding z-score [4]: -0.371
- PBM binding z-score [5]: 1.28
- PBM binding z-score [6]: 2.58
- PBM binding z-score [7]: -0.361
- PBM binding z-score [8]: -0.509

Sequence: AGAATGAGGTTACCAAAGATGAGGGAAACGCTTG
- PBM binding z-score [1]: 0.76
- PBM binding z-score [2]: 1.85
- PBM binding z-score [3]: 1.54
- PBM binding z-score [4]: 1.22
- PBM binding z-score [5]: 2.43
- PBM binding z-score [6]: 2.55
- PBM binding z-score [7]: 0.977
- PBM binding z-score [8]: 0.767

Sequence: GCATATAGGTAATACAAGCTGAAAGTCCGATTGT
- PBM binding z-score [1]: -0.29
- PBM binding z-score [2]: 0.165
- PBM binding z-score [3]: 0.41
- PBM binding z-score [4]: 0.344
- PBM binding z-score [5]: 0.524
- PBM binding z-score [6]: -0.299
- PBM binding z-score [7]: -0.467
- PBM binding z-score [8]: -0.000967

Sequence: ATCTCTAGGTAAATTTCAGTGAAAGATCGATAGA
- PBM binding z-score [1]: -0.353
- PBM binding z-score [2]: 0.0563
- PBM binding z-score [3]: 0.241
- PBM binding z-score [4]: 0.179
- PBM binding z-score [5]: 0.137
- PBM binding z-score [6]: 0.356
- PBM binding z-score [7]: -0.0111
- PBM binding z-score [8]: 0.034

Sequence: AGAATGAGGATATTAAGATCAGGGAATTGCGGTC
- PBM binding z-score [1]: -0.295
- PBM binding z-score [2]: 0.0101
- PBM binding z-score [3]: 0.354
- PBM binding z-score [4]: 0.0131
- PBM binding z-score [5]: 0.0885
- PBM binding z-score [6]: 0.447
- PBM binding z-score [7]: -0.112
- PBM binding z-score [8]: 0.17

Sequence: AATACAGGGTCACTAGGCCAGAGTCGGTACGAAT
- PBM binding z-score [1]: 3.25
- PBM binding z-score [2]: 5.29
- PBM binding z-score [3]: 4.87
- PBM binding z-score [4]: 2.71
- PBM binding z-score [5]: 5.3
- PBM binding z-score [6]: 3.43
- PBM binding z-score [7]: 1.24
- PBM binding z-score [8]: 2.7

Sequence: TCATATAGGTAACCAGGTGAAAGTCCGTAAGTTA
- PBM binding z-score [1]: 0.957
- PBM binding z-score [2]: 0.558
- PBM binding z-score [3]: 0.452
- PBM binding z-score [4]: 1.38
- PBM binding z-score [5]: 1.25
- PBM binding z-score [6]: 1.73
- PBM binding z-score [7]: 1.05
- PBM binding z-score [8]: 0.27

Sequence: ACTATTAGTTGACTTTGGGCAACCGATACGACGC
- PBM binding z-score [1]: 0.274
- PBM binding z-score [2]: 0.43
- PBM binding z-score [3]: 0.635
- PBM binding z-score [4]: 0.79
- PBM binding z-score [5]: 0.476
- PBM binding z-score [6]: 0.55
- PBM binding z-score [7]: 0.0342
- PBM binding z-score [8]: 0.298

Sequence: ACAGACAGGTGAGTGAAGGTAACTCAACTGGACG
- PBM binding z-score [1]: 0.036
- PBM binding z-score [2]: 0.211
- PBM binding z-score [3]: 0.661
- PBM binding z-score [4]: -0.368
- PBM binding z-score [5]: 0.324
- PBM binding z-score [6]: 1.75
- PBM binding z-score [7]: -0.422
- PBM binding z-score [8]: -0.644

Sequence: CCGACTGGGGCATAAGGGTACCATAAGCCAGCCC
- PBM binding z-score [1]: 0.3
- PBM binding z-score [2]: 0.401
- PBM binding z-score [3]: 0.239
- PBM binding z-score [4]: -0.871
- PBM binding z-score [5]: 0.269
- PBM binding z-score [6]: -0.0868
- PBM binding z-score [7]: -0.457
- PBM binding z-score [8]: -0.543

Sequence: TCATATAGGTAATACTGGTGAAAGTCGGCATCTA
- PBM binding z-score [1]: -0.0217
- PBM binding z-score [2]: 0.407
- PBM binding z-score [3]: 0.265
- PBM binding z-score [4]: 1.59
- PBM binding z-score [5]: 0.819
- PBM binding z-score [6]: 0.113
- PBM binding z-score [7]: -0.05
- PBM binding z-score [8]: 0.596

Sequence: TCTTGTAGATCAAAGGTTCAGAAAGCCGAAGCCT
- PBM binding z-score [1]: 0.917
- PBM binding z-score [2]: 0.795
- PBM binding z-score [3]: 0.335
- PBM binding z-score [4]: 1.32
- PBM binding z-score [5]: 1.29
- PBM binding z-score [6]: 0.166
- PBM binding z-score [7]: -0.308
- PBM binding z-score [8]: 1.5

Sequence: TGAATTAGGTTATAAGATCAGGGAACGTTGCAAA
- PBM binding z-score [1]: -0.204
- PBM binding z-score [2]: 0.498
- PBM binding z-score [3]: 0.508
- PBM binding z-score [4]: -0.196
- PBM binding z-score [5]: 0.503
- PBM binding z-score [6]: 0.533
- PBM binding z-score [7]: 0.0659
- PBM binding z-score [8]: 0.321

Sequence: AGAATGAGGTTATTAAGATCAGGCAATTGCGGTC
- PBM binding z-score [1]: 0.685
- PBM binding z-score [2]: 1.05
- PBM binding z-score [3]: 0.712
- PBM binding z-score [4]: 1.89
- PBM binding z-score [5]: 1.65
- PBM binding z-score [6]: 2.22
- PBM binding z-score [7]: 0.632
- PBM binding z-score [8]: 1.24

Sequence: GGAACGAGGGCAAGTTGATAGCCGAGTTTGATGG
- PBM binding z-score [1]: 1.56
- PBM binding z-score [2]: 1.84
- PBM binding z-score [3]: 2.12
- PBM binding z-score [4]: 2.37
- PBM binding z-score [5]: 0.956
- PBM binding z-score [6]: 1.22
- PBM binding z-score [7]: -0.266
- PBM binding z-score [8]: 1.92

Sequence: TCTAGTTGGACACGGAGGTCACACACGACGGGTA
- PBM binding z-score [1]: 4.2
- PBM binding z-score [2]: 3.95
- PBM binding z-score [3]: 3.96
- PBM binding z-score [4]: 0.997
- PBM binding z-score [5]: 4.47
- PBM binding z-score [6]: 3.6
- PBM binding z-score [7]: 2.32
- PBM binding z-score [8]: 2.67

Sequence: ATCTCTAGGTAACAAGTTCAGAGAAAGAGAGGAC
- PBM binding z-score [1]: 1.98
- PBM binding z-score [2]: 1.45
- PBM binding z-score [3]: 1.32
- PBM binding z-score [4]: 0.95
- PBM binding z-score [5]: 1.04
- PBM binding z-score [6]: 1.49
- PBM binding z-score [7]: 0.815
- PBM binding z-score [8]: 2.72

Sequence: CCTCGGCGGACAACAGGAGGTCAGAGCTGCCAGA
- PBM binding z-score [1]: 2.88
- PBM binding z-score [2]: 2.16
- PBM binding z-score [3]: 2.04
- PBM binding z-score [4]: -0.404
- PBM binding z-score [5]: 1.71
- PBM binding z-score [6]: 1.75
- PBM binding z-score [7]: 0.00224
- PBM binding z-score [8]: 0.257

Sequence: CCTTACGGGTCACTCCAGGTTATAGCATCGGAGT
- PBM binding z-score [1]: 3.23
- PBM binding z-score [2]: 4.39
- PBM binding z-score [3]: 4.35
- PBM binding z-score [4]: 1.5
- PBM binding z-score [5]: 4.36
- PBM binding z-score [6]: 4.89
- PBM binding z-score [7]: 0.826
- PBM binding z-score [8]: 1.69

Sequence: GCTTGTATATCAAGGTTAAGAAAGACTAAGCTAA
- PBM binding z-score [1]: 0.176
- PBM binding z-score [2]: 0.526
- PBM binding z-score [3]: 0.28
- PBM binding z-score [4]: 0.464
- PBM binding z-score [5]: 0.746
- PBM binding z-score [6]: 1.24
- PBM binding z-score [7]: -0.21
- PBM binding z-score [8]: -0.0299

Sequence: CCTATTAGTTGACCATAAGGGCAACCGGAGCTCG
- PBM binding z-score [1]: 2.03
- PBM binding z-score [2]: 1.22
- PBM binding z-score [3]: 1.19
- PBM binding z-score [4]: 0.709
- PBM binding z-score [5]: 0.658
- PBM binding z-score [6]: 1.87
- PBM binding z-score [7]: 1.53
- PBM binding z-score [8]: 1.15

Sequence: TAGCCTAGGACATTCAGGGGCCAGTATAGAAAGC
- PBM binding z-score [1]: 0.77
- PBM binding z-score [2]: 0.352
- PBM binding z-score [3]: 0.546
- PBM binding z-score [4]: -0.698
- PBM binding z-score [5]: -0.1
- PBM binding z-score [6]: 0.588
- PBM binding z-score [7]: -0.132
- PBM binding z-score [8]: -0.236
